Compounds with a hit are over-represented: about 4.3% of the library has one in this group of screens.
MITF act – activators of MITF-driven TRPM1 promoter activity in SK-MEL-5 cells. SK-MEL-5 TRPM1-promoter luciferase, 24 h; % of positive control, neutral wells = 0. activation, % at 12.5 µM. hit rate 0.75% among 300,000. AID 588334;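 active means mean activation of at least 80% with every replicate also reaching 80%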;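 further: 0% = neutral control wells and 100% = parthenolide positive control wells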
SMARCA2 activ – increases SMARCA2 function in MMTV reporter cells. MG213 cells, MMTV-luciferase reporter, dexamethasone, overnight. activation, % at 9.1 µM. hit rate 1% among 370,000. AID 652017; in the data active means activation above about 7.8%;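 further: 0% = vehicle wells and 100% = reference activator wells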
esBAF inh – inhibitors of esBAF chromatin remodeling in mouse ES cells; Bmi1-luciferase knock-in reporter, 24 h; 100% = twice the neutral-well signal; reporter increase, % at 12.5 µM; hit rate 2% among 350,000; in the data active means activation above about 40%;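 further: 0% = median of the plate's neutral control wells and 100% = double that signal; a rise in the Bmi1 reporter signal indicates esBAF inhibition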
HSF1 activator – increases HSF-1 driven luciferase reporter signal. activation, % at 9 µM. NIH3T3-HGL HSF-1 luciferase reporter, MG132, 8 h; 100% = twice DMSO control signal. AID 504408. hit rate 1.7% among 300,000;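 active means mean replicate activation of at least 50% with a set share of replicates each reaching 50%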;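 further: 0% = median of the neutral control wells and 100% = twice that signal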
Wnt bcat act – activates Wnt/beta-catenin signaling in a reporter cell assay; activation, % at 9.35 µM; activator, plate reader; AID 743398; hit rate 1.2% among 300,000; in the data active means activation above about 30%, passing the limit was not always enough;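 further: 0% = neutral control wells and 100% = positive control wells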
HSF1 inh – HSF1 inhibition; activity change, negative = inhibition, % at 7.5 µM (by protocol); AID 2098; hit rate 0.77% among 300,000; NIH3T3-HGL HSE-luciferase, MG132-induced, luminescence 8 h; hits give low values;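 active means more than half of replicate wells show activity change below -50%, luminescence cut by over half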;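 further: luciferase reports HSF-1 transcriptional activity via heat shock element; 0% = median of DMSO wells and -100% = zero luminescence signal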
SMARCA2 conf – confirmation of SMARCA2 (BRM) function activators; MG213 cells, MMTV-luciferase with dexamethasone, luminescence, overnight; MG213 cells expressing E1A, Rb sequestered; DMSO wells 0%, reference activator 100%; hit rate 30% among 3,500; activation, % at 9.1 µM; AID 652260; shares compounds with SMARCA2 activ;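 active means activation above its plate's cutoff, the mean activation of tested wells plus 3 SD, cut at about 7.9% in these data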
VP16 Luc act – GAL4-VP16 reporter activation counter-screen; hit rate 41% among 3,500; AID 686939; shares compounds with SMARCA2 activ; HEK293 GAL4-VP16 pG5luc reporter, luciferase luminescence; scaled: DMSO wells 0%, SAHA wells 100%; activation, % at 9.1 µM;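 active means activation above the solvent-only control well mean plus 3 SD, averaged across control plates, cut at about 5.2% in these data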
* marks the source's active call; other numbers are inactive results; ? = inconclusive; nt = not tested or not shown.

SMILES | MITF act | SMARCA2 activ | esBAF inh | HSF1 activator | Wnt bcat act | HSF1 inh | SMARCA2 conf | VP16 Luc act
O=C(COC(=O)CCN1C(=O)c2ccccc2C1=O)Nc1ccc(S(=O)(=O)N2CCCC2)cc1 | nt | -4.5 | -6.7 | -8.4 | nt | -3.4 | nt | nt
CCCCCn1nnnc1C1(C)CCSCC(=O)N1Cc1ccco1 (stereo unspecified) | nt | 8.4* | nt | nt | nt | nt | -0.8 | -0.6
O=C(O)c1cccc(Oc2ccccc2[N+](=O)[O-])c1 | 2.5 | 11.8* | -7.2 | -14.8 | 2.2 | -3.0 | -1.3 | 1.8
O=C(CC1NC2CCCCC2NC1=O)Nc1ccc2c(c1)OCO2 (stereo unspecified) | nt | 11.3* | -5.6 | -3.9 | -7.2 | -5.0 | -0.6 | 0.5
Cc1cc(C(=O)NCc2ccccc2Br)no1 | 10.9 | 9.4* | 7.9 | 7.3 | 0.7 | -1.4 | 1.1 | 1.3
O=C(CCNc1cccc(Cl)c1)c1cccs1 | 9.5 | 4.1 | nt | 27.4 | 12.8 | 10.4 | nt | nt
COC(=O)[C@@H]1[C@@H](CO)[C@@H]2Cn3c(ccc(/C=C/c4ccccc4)c3=O)[C@@H]2N1C(=O)CC1CC1 | nt | nt | 6.3 | nt | nt | nt | nt | nt
COc1ccc(NC(=O)c2cc(S(=O)(=O)N3CCCC3)oc2C)cc1 | -7.3 | -5.5 | -4.4 | 30.1 | -1.6 | -2.3 | nt | nt
COc1ccccc1NS(=O)(=O)c1cccc(NC(=O)c2cc3ccccc3oc2=O)c1 | 31.7 | 8.1* | nt | 40.8 | 7.4 | 21.2 | 4.2 | 9.5*
C[C@H]1CN([C@@H](C)CO)C(=O)Cc2cc(NC(=O)Nc3ccc4c(c3)OCO4)ccc2O[C@H]1CN(C)Cc1ccc(Cl)c(Cl)c1 | nt | nt | 3.6 | nt | nt | nt | nt | nt
C[C@@H]1CN([C@H](C)CO)C(=O)c2cccc(NC(=O)C3CCOCC3)c2O[C@@H]1CN(C)S(=O)(=O)c1cn(C)cn1 | nt | nt | -6.2 | nt | nt | nt | nt | nt
C=COC(=O)CSc1nc(-c2cccs2)ccc1C#N | 39.7 | 8.3* | 26.9 | nt | 28.1 | nt | 6.3 | 9.3*
CO[C@@H]1CN(C)C(=O)c2cc(NC(=O)NC(C)C)ccc2OC[C@@H](C)N(C(=O)C2CCC2)C[C@@H]1C | nt | nt | 0.1 | nt | nt | nt | nt | nt
O=C1c2ccccc2C(=O)N1CC(O)Cn1nnc2ccccc21 (stereo unspecified) | nt | 0.6 | 9.5 | -44.9 | nt | -31.2 | nt | nt
CC(=O)Nc1cccc(NC(=O)CSc2ncc(C(=O)Nc3ccccc3)c(=O)n2C)c1 | -66.2 | 12.1* | 7.9 | 205.6* | 0.1 | 177.0 | 28.4* | 1.6
CNC(=O)c1cc2c(ccc3ccccc32)o1 | -1.3 | 9.6* | nt | 58.0* | 26.1 | 30.2 | 6.6 | 3.5
COc1ccccc1CN(C)C(=O)c1ccc(S(=O)(=O)NCc2ccco2)cc1 | -6.6 | 11.4* | -1.0 | nt | -5.0 | nt | 1.2 | 3.2
O=C(CS(=O)c1ccc(C(F)(F)F)cc1[N+](=O)[O-])Oc1ccccc1 (stereo unspecified) | -87.1 | 15.6* | nt | 238.2* | 24.6 | 171.6 | -14.6 | 4.2
COC(=O)CC1C(=O)NCCN1C(=O)c1ccc([N+](=O)[O-])cc1 (stereo unspecified) | -0.4 | 10.0* | -6.3 | 36.3 | -0.1 | 9.5 | 4.6 | 0.1
COc1ccccc1NC(=O)C(=O)/C=C(\O)c1ccccc1 | nt | 10.3* | ? | 9.7 | 23.7 | -1.6 | -1.0 | 0.3
COc1ccc(C(=O)NCCN(C)C)c2nc3ccccc3cc12 | nt | 12.4* | nt | nt | -2.5 | nt | 95.0* | 7.3*
COc1ccc(-c2nc3nc(C)c(Cc4ccccc4)c(=O)n3[nH]2)cc1 | 7.9 | 8.1* | 5.7 | -3.2 | nt | 3.9 | 2.6 | 3.4
O=C(Cc1ccccc1F)Nc1ccc2c(c1)CCC2 | 129.0* | 11.5* | 71.7* | 34.4 | 16.5 | 15.2 | 3.9 | 6.6*
CN1C/C(=C/c2ccccc2[N+](=O)[O-])C(=O)/C(=C\c2ccccc2[N+](=O)[O-])C1 | nt | 26.2* | nt | nt | -25.0 | nt | -15.5 | 5.1*
Cc1cc(C(=O)CSc2nnc(N)s2)c(C)n1Cc1ccco1 | 60.7 | 11.5* | nt | 13.9 | 7.3 | 25.6 | 5.2 | 4.8
SMILES | MITF act | SMARCA2 activ | esBAF inh | HSF1 activator | Wnt bcat act | HSF1 inh | SMARCA2 conf | VP16 Luc act
C[C@@H]1CN([C@@H](C)CO)C(=O)c2cc(-c3cccc(C#N)c3)cnc2O[C@@H]1CN(C)Cc1cccnc1 | nt | nt | -1.7 | nt | nt | nt | nt | nt
CC(C)CN(C)C(=O)CCc1nnc(Cc2cccc(C(F)(F)F)c2)o1 | 63.9 | 8.4* | nt | 24.0 | -1.4 | 28.3 | 6.1 | 5.2*
CCCc1ccc(OCc2ccc(C(=O)N/N=C/c3cccnc3)o2)cc1 | 67.5 | 11.2* | 38.7 | 13.1 | -0.1 | 17.5 | 6.1 | 18.1*
CO[C@H]1CN(C)C(=O)c2cc(NC(=O)c3ccno3)ccc2OC[C@H](C)NC[C@@H]1C | nt | nt | -6.4 | nt | nt | nt | nt | nt
Cc1noc(C)c1NC(=O)NCC[C@H]1CC[C@@H](NC(=O)c2ccncc2)[C@H](CO)O1 | nt | nt | -4.5 | nt | nt | nt | nt | nt
Cc1noc(C)c1-c1ccc(C(=O)Nc2ccccc2)c2occc12 | nt | 12.0* | 57.1* | nt | -0.8 | nt | 4.3 | 16.1*
O=S(=O)(c1cccc(-c2n[nH]c(=S)n2C2CCCC2)c1)N1CCOCC1 | -3.3 | 8.8* | nt | -8.5 | -1.7 | 0.4 | -0.9 | 0.4
C(=C\n1nnc2ccccc21)/c1ccccn1 | 41.7 | 8.7* | -13.4 | 20.6 | 33.9* | 21.0 | 7.6 | 10.1*
COc1ccc(NC(=O)C23CCC(C)(C(=O)O2)C3(C)C)cc1 (stereo unspecified) | -0.8 | -0.7 | -7.8 | -3.7 | nt | -6.5 | nt | nt
O=C(CCN1CCOCC1)c1ccc2c(c1)OCCO2 | -3.4 | -1.6 | 8.0 | 7.7 | nt | 8.8 | nt | nt
Nc1c(C(=O)c2ccc(Br)cc2)oc2ccccc12 | 16.5 | 1.6 | nt | 4.7 | 9.0 | -1.4 | nt | nt
Cn1c(SCC(=O)N2CCN(c3ccccc3)CC2)nnc1-c1c[nH]c2ccccc12 | nt | -0.7 | -1.9 | 3.1 | 2.0 | 9.7 | nt | nt
CCc1ccccc1NC(=O)C1CCC(=O)N(c2ccc(OC)cc2)C1c1ccc(OC)cc1 (stereo unspecified) | nt | 9.6* | nt | nt | nt | nt | -1.3 | -0.4
Cc1cc(C)nc(SCC(=O)NC2=NN=C(c3ccc(Br)cc3)CS2)n1 | -18.9 | 0.1 | -55.5 | -54.6 | nt | -44.6 | nt | nt
CO[C@@H]1CN(C)C(=O)c2ccc(NS(=O)(=O)CC(F)(F)F)cc2OC[C@H](C)N(C(=O)NC(C)C)C[C@H]1C | nt | nt | -4.6 | nt | nt | nt | nt | nt
COCCN(C[C@H]1N[C@H](CO)[C@@H]1c1ccc(-c2ccc(F)cc2)cc1)C(C)=O | nt | nt | 0.6 | nt | nt | nt | nt | nt
